The values that follow come from PubChem BioAssay (Tox21).

Results filed as inconclusive are left out. A call without a number means that no potency is given here. The source made the active and inactive calls. Calls come from the whole dose curve; as a rule, active = well fitted cell-killing curve with a large enough effect in the repeat runs; inconclusive = weak or mixed curves, or effect the other way; inactive = flat fitted curve, though single readings scatter.
Potency is the fitted concentration of half-maximal effect.

The nature of the test: qHTS RealTime-Glo MT Cell Viability Assay in HEK293 cells - 16 hour (AID 1224872). For activity change, negative = cytotoxicity: top concentration of the series differs between compounds. Note: nearly all actives have a fitted effect of over 50% in size. The following applies: RealTime-Glo luminescence; series mostly up to 76.8 µM. The text has this:
National Center for Advancing Translational Sciences [NCATS]
NIH Chemical Genomics Center [NCGC]
U.S. Environmental Protection Agency [EPA]
National Institutes of Environmental Health Sciences [NIEHS]
National Toxicology Program [NTP]
U.S. Food and Drug Administration [FDA]
Measure of cell viability is critical in the cell-base assay. Analysis of cell viability is necessary for the characterization of cell responses to cytotoxic drugs and environmental stress. A RealTime-Glo MT Cell Viability Assay to monitor cell viability in real time of continues cell culture during 40 hours of compound treatment was used to screen Tox21 10K library compounds in Hek293 cells. The RealTime-Glo MT Cell Viability Assay is a nonlytic, homogeneous, bioluminescent method to measure cell viability in real time using a simple, plate-based method. The assay involves adding NanoLuc luciferase and a cell-permeant prosubstrate to cells in culture. Viable cells reduce the proprietary prosubstrate to generate a substrate for NanoLuc luciferase. This substrate diffuses from cells into the surrounding culture medium, where it is rapidly used by the NanoLuc Enzyme to produce a luminescent signal. The signal correlates with the number of viable cells, making the assay well suited for cytotoxicity studies.
Tox21 Assay Protocol Summary:
The mixture of Hek293 cell suspension and reagents were dispensed at 600cells/6 ul/well in 1536-well tissue culture treated black solid bottom plates using a Multidrop dispenser. After the assay plates were incubated at a 37 C/5% CO2 incubator for 5 hours, 23 nL of compounds dissolved in DMSO, positive and negative controls was transferred to the assay plate by a pintool work station. The plates were incubated at 37 C for 40 hours. The luminescence intensity were measured at 0h, 8h, 16h, 24h, 32h and 40h time points using ViewLux plate reader during compound treatment.
For `CCN(CCO)CCO`, the Potency result is “inactive”.
Same read-out and setting: to `CCCCCCCCBr` belongs “inactive”; to `COc1ccc2c(C(=O)c3ccc(Cl)cc3)c(C)n(CC(=O)O)c2c1`, “inactive”; to `CCN[C@H](C)Cc1cccc(C(F)(F)F)c1`, “inactive”.
For the molecule `ClCCN1CCCC1`, the Potency entry is “inactive”.
In the case of `Cc1cc(OC(=O)N(C)C)nn1C(=O)N(C)C`, the Potency entry is “inactive”.
As for `Cc1cccc2sc3nncn3c12`, the Potency entry is “inactive”.
For `Cl/C=C/CCl`, the Potency result is “inactive”.
For `CCC(CC)(CNC(=O)CCCO)c1cccc(OC)c1`, the Potency result is “inactive”.
As to `CC(C)(O)C(Cl)(Cl)Cl`, the Potency result was “inactive”.
`C=C(C)[C@H]1CN[C@H](C(=O)O)[C@H]1CC(=O)O`: the Potency result was “inactive”.
`CCCOc1nn(C(=O)NS(=O)(=O)c2ccccc2C(=O)OC)c(=O)n1C`: the Potency entry was “inactive”.
For `COP(=O)(OC)O/C(C)=C/C(=O)N(C)C`, the Potency entry was “inactive”.
For `NCCOS(=O)(=O)O`, the Potency entry is “inactive”.
On to `CCN[C@@H](C)Cc1cccc(C(F)(F)F)c1`, for which the Potency result was “inactive”.
`O=[N+]([O-])CCO`: the Potency entry was “inactive”.
For the molecule `CCOP(=S)(OCC)SCCl`, the Potency result is “inactive”.
On the same count and under the same terms, to `CCCN1CCC[C@@H]2Cc3[nH]ncc3C[C@H]21` belongs “inactive”; to `NC1(c2ccccc2)CCCCC1`, “inactive”.
Regarding `C/C(=N\NC(=O)Nc1cc(F)cc(F)c1)c1ncccc1C(=O)O`, the Potency entry is “inactive”.
The same measure, in the same setting: the same measure for `CCSC(=O)Cl`: “inactive”.
The same measure, in the same setting: the same measure for `Oc1ccc2c3c1O[C@H]1[C@@H](O)C=C[C@H]4[C@@H](C2)NCC[C@@]341`: “inactive”; for `S=C=S`: “inactive”; for `CCC(=O)OC1(c2ccccc2)CCN(C)CC1`: “inactive”.
As for `C=CCc1cc(OC)c2c(c1)OCO2`, the Potency entry was “inactive”.
Consider `CC(=O)OCC1=C(C(=O)O)N2C(=O)[C@@H](N)[C@H]2SC1`, for which the activity change, negative = cytotoxicity was 5.5% [at 15.8 µM] (inactive).
On to `O=C(Cl)c1ccccc1`, for which the Potency entry was “inactive”.
As for `CC(Cc1ccccc1)NCCn1cnc2c1c(=O)n(C)c(=O)n2C` (stereo not given), the Potency was 15.3 µM (active).
For the molecule `CC1NCCOC1c1ccccc1` (stereo not given), the Potency result is “inactive”.
As to `Cn1c(N)nc2c3cccnc3ccc21`, the Potency entry was “inactive”.
Take `O=CCCl`: the Potency result was “inactive”.
Turning to `CNC(=O)Oc1cc(C)c(N(C)C)c(C)c1`, the Potency result was “inactive”.
Still for that read-out and setting: the same measure for `CC(C)N(Cc1ccccc1)C(=O)C(C)(C)C`: “inactive”; for `CC(C)(N)Cc1ccccc1Cl`: “inactive”; for `c1cncc([C@@H]2CCCCN2)c1`: “inactive”.
Turning to `N#CC(Br)(Br)C(N)=O`, the Potency entry was “inactive”.
Still for that read-out and setting: the same measure for `CNC(=O)NC(O)C(Cl)(Cl)Cl` (stereo not given): “inactive”; for `N#CN`: “inactive”; for `O=C(CCl)NCO`: “inactive”.
On the same count and under the same terms, to `C[C@@H](N)[C@@H](O)c1ccccc1` belongs “inactive”.
